High-throughput results deposited in PubChem BioAssay by several laboratories.
Shown are actives, neighbours in structure and some others; about 2.6% of the full set was active somewhere.
LGR2 inh – blocks bursicon-induced cAMP signaling via Drosophila LGR2 | inhibition, % at 9.99 µM | HEK293 LGR2, CRE-luciferase, bursicon-stimulated, 4 h | actives 0.35% (n = 380,000) | AID 720647;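 active = drop in luminescence signal, shown as inhibition above about 50% in the replicate tests, limit read from the data, passing the limit was not always enough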;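 also: agonist challenge used bursicon conditioned medium at about half maximal strength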
KKLEB cytotox – CF airway cell cytotoxicity counter-screen. KKLEB CF airway cells viability, ATPlite luminescence, overnight; stronger effect = lower value; cells stimulated with P. aeruginosa culture filtrate. activity change (cytotoxicity), % at 5 µM. actives 0.36% (n = 360,000). AID 602141;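 active = corrected activity change at or below -50% at 5 µM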
TROY NFkB inh – inhibitors of TROY-dependent NF-kB signaling | Q293 LMP1-TROYcd NF-kB luciferase reporter, 4 h | inhibition, % at 10 µM | actives 0.98% (n = 360,000);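 active = compounds whose plate-normalised and pattern-corrected inhibition of the luciferase reporter signal at the single screening dose is 50% or more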
TWEAK-Fn14 inh – inhibitors of TWEAK-Fn14 interaction signaling | inhibition, % at 10 µM | actives 2% (n = 360,000) | TWEAK-stimulated Fn14 reporter cells, luciferase luminescence, 8 h | AID 1159606; in the data active = inhibition above about 50%
EWS-Fli inh – inhibitors of EWS/Fli oncoprotein transcriptional activity. A673 NR0B1-luciferase reporter, viability-normalised. inhibition, % at 12.6 µM. actives 0.67% (n = 350,000);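 active = mean inhibition of at least 50% after viability correction, with every replicate also passing that limit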;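 also: firefly luciferase signal divided by Alamar Blue viability fluorescence both relative to DMSO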
CF NFkB inh – cystic fibrosis NF-kB activation inhibition | KKLEB NF-kB-GFP reporter, PAF-induced, GFP fluorescence overnight | inhibition, % at 5 µM | actives 0.86% (n = 360,000);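 active = at least 50% inhibition at 5 µM, scaled per plate between neutral and stimulator controls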;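 also: PAF is a Pseudomonas aeruginosa culture filtrate used as stimulus; plate controls were PAF-stimulated DMSO wells for no effect and unstimulated DMSO wells for full effect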
Active calls of the source: *; u = inconclusive; x = not tested or not shown.

SMILES	LGR2 inh	KKLEB cytotox	TROY NFkB inh	TWEAK-Fn14 inh	EWS-Fli inh	CF NFkB inh
COc1ccc(-c2nnc(-c3cc4ccccc4oc3=O)o2)cc1	x	6.3	-13.1	-30.0	x	-14.3
CC(C)CC(NC(=O)C1CCC(C)CC1)C(=O)Nc1ccc2c(c1)OCCO2 (stereo unspecified)	-8.7	10.7	30.6	68.3*	-14.9	-17.1
Nc1nc(F)nc2c1ncn2[C@@H]1O[C@H](CO)[C@@H](O)[C@H]1O	75.3*	-28.5	50.6*	87.4*	45.5	81.4*
COc1ccccc1NC(=O)N[C@H]1C=C[C@@H](CC(=O)N2CCC(Cc3ccccc3)CC2)O[C@@H]1CO	3.9	x	x	x	-8.9	x
C[C@@H]1CN([C@@H](C)CO)C(=O)c2cc(NC(=O)CCC(F)(F)F)ccc2O[C@@H](C)CCCCO[C@@H]1CN(C)C(=O)CCC(F)(F)F	8.1	x	x	x	-1.6	x
CNC(=O)/C(C#N)=C/c1cccc(Oc2ccccc2)c1	-39.0	3.8	-80.0	53.5*	-25.7	-0.4
C[C@@H]1CCCCO[C@H](CN(C)Cc2ccccc2)[C@@H](C)CN([C@H](C)CO)C(=O)c2cc(N(C)C)ccc2O1	7.7	x	x	x	-2.8	x
Cc1csc(CNc2ncnc3ccc(-c4ccc5c(c4)OCO5)cc23)c1	13.0	1.6	3.9	17.0	19.0	20.1
Cn1nc(C(=O)Nc2ccc3c(c2)OCCO3)cc1C(=O)O	x	4.1	61.1*	72.4*	x	5.6
O=C(Nc1nc2ccc(F)cc2s1)C1=COCCO1	62.8*	2.9	36.2	85.2*	68.7*	-40.0
C[C@@H]1CCCCO[C@H](CN(C)C(=O)Nc2ccc(F)cc2)[C@H](C)CN([C@H](C)CO)C(=O)c2cc(NC(=O)c3ccncc3)ccc2O1	-8.3	x	x	x	2.7	x
Cc1nc(Nc2ccc(Cl)c(Cl)c2)sc1C(=O)Nc1ccccc1	-13.4	1.3	38.1	84.2*	-4.3	8.9
CCC(=O)Nc1ccc2c(c1)OC[C@@H](C)N(CC1CCOCC1)C[C@@H](C)[C@@H](OC)CN(C)C2=O	10.7	x	x	x	7.8	x
COCC(=O)N1C[C@@H]2[C@H](c3ccccc31)[C@@H](CO)N2Cc1cc(F)ccc1F	13.7	x	x	x	9.6	x
CS(=O)(=O)c1ccc2nc(NC(=O)c3cccs3)sc2c1	25.0	-27.2	34.1	69.0*	x	22.8
O=C1c2cccc3c([N+](=O)[O-])ccc(c23)C(=O)N1c1ccc(Cl)cn1	7.1	-11.3	61.8*	6.8	x	9.4
C[C@H](CO)N1C[C@H](C)[C@@H](CN(C)C)Oc2ncc(-c3cccnc3)cc2C1=O	x	x	x	x	-10.2	x
COc1cccc(-c2cc3nc4c(c(NCC(C)(C)CN(C)C)n3n2)CCCC4)c1	43.2	6.6	80.9*	61.1*	-24.8	-2.9
COC(=O)N1C(=O)[C@](c2ccc(OC)cc2)(C(C)C)N1C(=O)OC	28.1	3.4	4.5	42.3	-0.3	35.7
O=C(Nc1ccc(NC(=O)c2cccc([N+](=O)[O-])c2)cc1)c1cccc([N+](=O)[O-])c1	-19.1	-16.4	-16.8	-7.8	-11.9	-3.4
CCOc1ccc2nc(NC(=O)CSCC(=O)Nc3cc(C)on3)sc2c1	-16.2	-2.0	-29.4	-14.1	59.6*	-0.4
O=C(CN1C(=O)NC2(CCc3ccccc32)C1=O)c1ccc(Cl)cc1 (stereo unspecified)	3.3	-0.5	-25.7	-7.1	2.7	1.4
CO[C@H]1CN(C)C(=O)c2cc(NC(=O)NC3CCCC3)ccc2OC[C@@H](C)NC[C@@H]1C	6.9	x	x	x	-4.2	x
COc1ccc(-c2nc3c(C)cc(Br)cn3c2Cc2ccsc2)cc1OC	-17.0	-8.5	12.9	-3.9	3.7	-7.3
COc1cc(NC(=S)NCc2ccc(S(N)(=O)=O)cc2)c(OC)cc1Cl	-5.0	1.7	4.5	17.0	65.3*	-7.2
SMILES	LGR2 inh	KKLEB cytotox	TROY NFkB inh	TWEAK-Fn14 inh	EWS-Fli inh	CF NFkB inh
COc1ccc(C(=O)/C(=C/c2cccs2)c2nc3ccccc3o2)cc1	x	2.1	51.6*	51.0*	x	-10.8
CC(=O)Nc1ccc(NC2=C(Cl)C(=O)c3ccccc3C2=O)cc1	55.8*	x	x	x	46.6	x
COC(=O)COc1ccc(-c2nccc(-c3ccc(Br)cc3)n2)cc1	-3.1	1.4	-1.1	7.5	18.1	8.4
C[C@@H]1CN([C@H](C)CO)S(=O)(=O)c2ccc(-c3ccncc3)cc2O[C@H]1CN(C)Cc1ccc(Oc2ccccc2)cc1	6.5	x	x	x	47.7	x
O=C(CCc1ccccc1O)N/N=C/c1ccc(Sc2cccc3cccnc23)o1	x	4.1	-7.9	108.8*	x	4.0
CC(C)CC#Cc1ccc([C@@H]2[C@H]3CN(C(=O)Nc4ccccc4)CCCCN3[C@H]2CO)cc1	9.5	x	x	x	4.0	x
O=c1cc(-c2ccc(O)c(O)c2)oc2cc(O)cc(O)c12	23.0	1.5	36.7	63.9*	40.2	13.3
C[C@@H]1CCCCO[C@H](CN(C)S(C)(=O)=O)[C@@H](C)CN([C@@H](C)CO)C(=O)c2cc(NS(C)(=O)=O)ccc2O1	-3.7	x	x	x	-5.0	x
COCCN1Cc2cccc(C(=O)Nc3ccc4c(c3)OCCO4)c2C1=O	0.8	3.9	56.1*	73.7*	6.7	-51.2
CCN(CC)CCCNc1nc2ccccc2c2[nH]c3ccc(OC)cc3c12	22.2	-16.9	68.5*	5.0	u	13.0
CC1(C(=O)NCc2ccccc2Br)CCN1C(=O)Cc1ccc(-c2ccccc2)cc1 (stereo unspecified)	19.7	-8.6	16.8	10.0	2.1	-18.1
O=C(C[C@H]1C=C[C@H](NS(=O)(=O)c2ccccc2)[C@H](CO)O1)N1CCC(Cc2ccccc2)CC1	-12.9	x	x	x	9.5	x
C[C@@H]1CN([C@H](C)CO)C(=O)c2cc(-c3cccnc3)cnc2O[C@H]1CN(C)C(=O)Nc1ccc(F)cc1	-6.3	x	x	x	-2.6	x
O=C(/C=C/c1ccc(O)cc1)c1ccc(O)cc1O	-45.1	-5.4	-22.1	58.6*	-2.0	-8.9
O=C(Nc1ccc(S(=O)(=O)N2CCOCC2)cc1)c1cc(-c2ccccc2O)n[nH]1	24.6	11.3	26.8	2.8	33.6	-27.8
CCCNC(=O)N1CC2(CCN(C)CC2)c2c(n(C)c3cc(OC)ccc23)[C@H]1CO	-3.0	x	x	x	-4.3	x
C[C@@H]1CN([C@@H](C)CO)C(=O)c2cc(C#Cc3ccncc3)cnc2O[C@H]1CN(C)C(=O)CN(C)C	-8.4	x	x	x	3.4	x
COc1cc(CCC(=O)Nc2ccc(S(=O)(=O)N3CCCC3)cc2)cc(OC)c1OC	-19.8	7.9	-6.7	-6.0	11.1	12.8
O=C(CSCc1ccc([N+](=O)[O-])cc1)NC1CC1	-10.7	8.2	-5.1	-4.1	83.1*	-5.7
O=S(=O)(c1ccc(NC(=S)NCCC(c2ccccc2)c2ccccc2)cc1)N1CCOCC1	14.4	-5.0	39.0	55.7*	x	13.1
Cn1c(CC(=O)Nc2ccc(Cl)c(Cl)c2)nnc1SCC(=O)N1CCN(c2ccccc2)CC1	14.6	-17.8	28.7	50.5*	6.2	48.1
COc1ccc([N+](=O)[O-])c(S(=O)(=O)c2ccc(Cl)cc2)n1	96.9*	-47.0	65.7*	97.2*	20.1	101.7*
